Screening results from PubChem BioAssay.
Rows were chosen to be rich in hits. Some 19% of all compounds tested hit in one or more screens of this group.
Shiga toxin inh – Shiga toxin inhibition. AID 2315. 9.2% of 290,000 active. Vero cells, Shiga toxin protein synthesis inhibition reporter. inhibition, % at 38.7 µM; in the data active = inhibition mostly above about 28%, no sharp cut-off; inactive = mostly below about 43%; also: 0% is about no effect
Pf growth 96h – inhibits malaria parasite growth, 96 h | P. falciparum luciferase reporter growth, 96 h | 6.9% of 320,000 active | Potency, µM (top dose mostly 28.7 µM), inactives show at the highest dose activity change, negative = inhibition, hits mostly inhibitors | AID 504834; also: potency is read from the fitted curve at half-maximal effect; % is scaled to controls: 0 for no effect and ±100 for the full control effect
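Delayed-death screen, second-generation endpoint: infected erythrocytes, 2% hematocrit, 0.05% parasitemia final; 96 hours at 37 C, 5% CO2; luciferase detection reagent; luminescence decrease equals reduced growth.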
Marburg entry inh – Marburg virus entry inhibition; Marburg virus pseudotyped entry inhibition, cell reporter; Potency, µM (titrated, usually from 37.8 µM), for inactives: at the top dose activity change, negative = inhibition, hits mostly inhibitors; 1.8% of 300,000 active; AID 540276; calls by dose curve; tested in HEK293 cells; also: potency is read from the fitted curve at half-maximal effect; % is scaled to controls: 0 for no effect and ±100 for the full control effect
Pf growth 48h – P. falciparum growth inhibition at 48 hours (one generation) | P. falciparum luciferase growth in erythrocytes, 48 h | 5.9% of 310,000 active | Potency, µM (highest dose often 28.7 µM), without a hit: at the top dose activity change, negative = inhibition, usual class: inhibitors; also: potency is read from the fitted curve at half-maximal effect; % is scaled to controls: 0 for no effect and ±100 for the full control effect
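Firefly luciferase activity from engineered P. falciparum reports growth; inhibitors lower the luminescent signal. Cultures contained 2% hematocrit erythrocytes at 0.1% final parasitemia.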
Cycloheximide cs – affects cycloheximide protein synthesis inhibition readout, counter-screen. max response, %. 12% of 300,000 active. cell reporter, cycloheximide protein synthesis inhibition counterscreen; in the data active = max response mostly above about 13%, no sharp cut-off; inactive = mostly below about 14%; also: read at 38.3 µM for the half of the compounds with a filed dose; 0% is about no effect
LASV entry inh – Lassa virus entry inhibition; Lassa virus pseudotype entry inhibition, cell reporter; AID 540256; 1.2% of 300,000 active; Potency, µM (doses to about 37.9 µM), without a hit: top-dose activity change, negative = inhibition, most hits filed as inhibitors; calls by dose curve; tested in HEK293 cells; also: potency is read from the fitted curve at half-maximal effect; % is scaled to controls: 0 for no effect and ±100 for the full control effect; nearly all actives have a fitted effect of over 50% in size
An asterisk follows results filed as active; i = inactive; ? = inconclusive; nt = not tested or not shown; + = active, no number; [ ] = remark or other dose. Unless noted, calls follow the shape of the dose curve; as a rule, active = well fitted inhibition curve with a large enough effect; inconclusive = small, poorly fitted or top-dose-only effect, or another doubt; inactive = no such curve, though single readings can be large or run the other way.

SMILES	Shiga toxin inh	Pf growth 96h	Marburg entry inh	Pf growth 48h	Cycloheximide cs	LASV entry inh
CCC(C)NC(=O)c1cc2cc3ccc(OC)cc3nc2s1 (stereo not given)	88*	7%	?	nt	57*	8%
CC(=O)Nc1ccc(NC(=O)Nc2ccccc2)cc1	64*	103%	nt	98%	25*	nt
Cc1cc(C)c(C(=O)CSc2nnc(C)s2)c(C)c1	28	13%	4%[46.1 µM]	-13%	16	6%[46.1 µM]
CCCCCn1c(NC(=O)c2ccco2)c(C(=O)OCC)c2nc3ccccc3nc21	18	?	4.5µM*	?	-2	?
O=C(CN1CCOCC1)Nc1cc(C(F)(F)F)ccc1Cl	-3	12µM*	?	?	12	2%
Cc1ccc(S(=O)(=O)N2[C@@H](c3ccc(Cl)cc3)C(C(=O)O)=CC[C@H]2c2ccc(C(C)C)cc2)cc1	nt	55%	nt	0%	nt	nt
Cc1nnc(SCc2nnc(-c3cccs3)o2)n1Cc1ccccc1	-22	?	-16%	i	4	7%
Cc1ccc(Cn2c(N3CCN(C)CC3)nc3c2c(=O)[nH]c(=O)n3C)cc1	-12	12%	?	-15%	-2	4%
CC(=O)N1CCOc2ccc(S(=O)(=O)NCC3CCC(C(=O)Nc4ncccc4C)CC3)cc21 (stereo not given)	-2	?	-3%[46.1 µM]	-3%	-9	-3%[46.1 µM]
O=C(COc1cccc(Cl)c1)Nc1ccc2c(c1)CCC2	78*	0%	-2%	55%	38*	8%
COc1ccccc1NC(=O)c1ccc(-c2ccccc2F)o1	70*	6%	-1%	43%	28*	1%
Cc1ccc(S(=O)(=O)N2CCOCC2)c2nsnc12	-17	31%	?	nt	-5	-10%
COc1ccc(C(=O)c2ccc(-c3ccc(OC)cc3)nc2)cc1	27	31%	nt	28%	-1	nt
COc1cc(OC)cc(C(=O)N2CCN(C(=O)COc3ccc(C)cc3)CC2)c1	nt	nt	-7%[46.1 µM]	nt	nt	9%[46.1 µM]
CCc1ccc(-c2cc(C)no2)cc1S(=O)(=O)N1CCN(c2ccccc2F)CC1	-5	-29%	?	?	7	?
Cc1cc(C(=O)N/N=C2\CC(=O)CC(C)(C)C2)c(C)n1-c1ccc(F)cc1	26	?	-14%	?	1	6%
CCC(C)(C)NC(=O)CN(Cc1cccs1)C(=O)C(=O)Nc1ccc2c(c1)OCCO2	44	?	?	?	-1	?
COC(=O)c1ccc(NC(=S)NC2CC2)cc1	21	?	nt	35%	13	nt
CN(C)/C=C1\N=C(c2ccccc2)OC1=O	19	35%	11%[46.1 µM]	27%	15*	12%[46.1 µM]
C[C@@H]1CN(S(=O)(=O)c2ccc3c(c2)OCCO3)CCN1S(=O)(=O)c1c(F)cccc1F	-3	nt	nt	nt	-3	nt
CC(CNC(=O)c1cccs1)c1ccc([N+](=O)[O-])cc1 (stereo not given)	-1	?	nt	?	-3	nt
CC(C)NCc1nnc(-c2ccc(Cl)cc2)o1	32	12%	nt	19%	20*	nt
COC(=O)C1CCN(Cc2cn(Cc3ccccc3)nc2-c2cc3ccccc3o2)CC1	-5	-4%	nt	8.3µM*	0	nt
Cc1ccc(C(=O)O/N=C(\N)Cc2cccc3ccccc23)cc1	15	22%	?	1.9µM*	12	20%[46.1 µM]
Cn1c(CN2CCN(C(=O)c3ccccc3)CC2)nc2cc([N+](=O)[O-])ccc21	46*	-3%	37%	20%	19*	?
SMILES	Shiga toxin inh	Pf growth 96h	Marburg entry inh	Pf growth 48h	Cycloheximide cs	LASV entry inh
CCOC(=O)c1cc(-c2ccc(F)cc2)n(CC(=O)NCc2cccnc2)c1C	2	2.6µM*	nt	?	0	nt
CSc1nccc(N2CCN(c3ccc(F)cc3)CC2)n1	25	12µM*	?	?	2	2%
CC(C)OC(=O)CSc1nc2ccccc2s1	64*	?	1%	26%	49*	7%
O=C(Cc1ccc2c(c1)OCCO2)Nc1ccc(Cl)c(S(=O)(=O)N2CCOCC2)c1	nt	9.3µM*	nt	?	nt	nt
CC(C)N1CCc2c(sc(NC(=O)CCS(=O)(=O)c3ccccc3)c2C#N)C1	17	?	-2%	-28%	5	10%
CCOC(=O)CN1C(=O)/C(=C/c2ccccc2Br)Oc2ccccc21	12	2.1µM*	4%[46.1 µM]	14%	-3	23%[46.1 µM]
CC(C)CNC(=S)NC1CC2CCCC(C1)N2C1CCCCC1 (stereo not given)	-1	16%	nt	?	-3	nt
O=C(Cn1ncn2cccc2c1=O)NCc1cccc(Br)c1	nt	nt	3%[46.1 µM]	nt	nt	-4%[46.1 µM]
COc1ccc(C(=O)NCC(c2ccco2)N2CCCC2)cc1S(=O)(=O)N1CCCCC1C (stereo not given)	nt	5.2µM*	nt	?	nt	nt
COc1ccc(-c2noc(CCC(=O)NCCN(C)Cc3ccccc3)n2)cc1	9	52%	-16%	-2%	-2	-9%
CC(/C=C/c1ccco1)=N\NC(=O)c1cccnc1	6	31%	7%	nt	5	3%
O=C(NCCNC(=O)c1ccc([N+](=O)[O-])cc1)c1ccncc1	-1	?	-4%[46.1 µM]	19%	1	-2%
O=C(CCN1C(=O)COc2ccccc21)NCCCN1CCN(c2ccccc2F)CC1	-24	2.6µM*	-6%	-16%	-1	-9%
COc1ccc(-c2cccc(C3CC=CC4C3C(=O)N(Cc3ccccc3)C4c3ccc(OC)c(Cl)c3)c2)cc1 (stereo not given)	19	9.3µM*	nt	12µM*	-1	nt
Cc1nn(-c2ccccc2)c(Cl)c1CN(C(=O)CCl)c1ccc(Cl)cc1	0	?	?	-17%	-8	?
CC1CC(C)(C)CC2(C1)NC(=O)N(CC(=O)N1CCN(S(=O)(=O)c3cccs3)CC1)C2=O (stereo not given)	nt	?	nt	9.3µM*	nt	nt
COc1cccc(/C=C2\SC(=S)N(CC3CCCO3)C2=O)c1 (stereo not given)	38*	20%	?	-2%	26*	?
COc1cccc(CN2CCN(C(=O)c3ccco3)CC2)c1OC	nt	nt	-21%	nt	nt	-14%
CCN(CC)c1ccc(/C=C(\C#N)C(=O)c2ccc(Br)cc2)cc1	-3	9%	?	0%	20*	?
O=P(O)(O)c1ccccc1OCCOCCOCCOCCOc1ccccc1P(=O)(O)O	47	-26%	?	123%	42*	?
COc1cccc(/C=N/Nc2ncnc(Cl)c2N)c1O	40*	2.6µM*	2.5µM*	1.7µM*	55*	3.7µM*
C=CCOc1ccc2nc(NC(=O)OC)[nH]c2c1	-7	nt	?	44%	3	?
CCOc1cc(NC(=O)C2CC2)c(OCC)cc1NC(=O)CCn1nnc2ccccc21	2	-7%	2%	-6%	-5	8%
CC1CCCCN1C(=O)Cn1c(=O)oc2ccccc21 (stereo not given)	-12	-4%	-5%	18%	2	-1%
Cc1cc(NC(=O)c2ccc(-c3ccccc3F)o2)no1	186*	48%	?	85%	79*	-16%[46.1 µM]
Cc1ccc(CNc2nc(C)c(C(=O)N(C)C)s2)cc1	65*	23%	?	-47%	28*	14%[46.1 µM]
